Data reported in PubChem BioAssay (EPA / NIEHS).
Where “and” joins values, the source holds several entries; their conditions need not be identical. Identical values can stand only once. Inconclusive results are not listed. Where a structure was tested more than once in an assay, its records may differ in their call. Calls of active or inactive are those of the source. Rule for the calls, unless noted: active = hit-call score of the fitted dose curve at least 0.9, where 1 is the maximum; inactive = score below 0.9.

Legend:
[1] = molecular target: human RAR-related Orphan Receptor gamma (RORg), RORC (gene 6097) (UniProt P51449); experiment: ATG_RORg_TRANS: Attagene TRANS-FACTORIAL HepG2 Assay for human RAR-related Orphan Receptor gamma (RORg) (AID 2283011; active = hit-call score of the fitted dose curve at least 0.9, where 1 is the maximum)
Sequence of human RAR-related Orphan Receptor gamma (RORg), RORC (gene 6097) (P51449 whole entry, looked up, the tested form may be a part): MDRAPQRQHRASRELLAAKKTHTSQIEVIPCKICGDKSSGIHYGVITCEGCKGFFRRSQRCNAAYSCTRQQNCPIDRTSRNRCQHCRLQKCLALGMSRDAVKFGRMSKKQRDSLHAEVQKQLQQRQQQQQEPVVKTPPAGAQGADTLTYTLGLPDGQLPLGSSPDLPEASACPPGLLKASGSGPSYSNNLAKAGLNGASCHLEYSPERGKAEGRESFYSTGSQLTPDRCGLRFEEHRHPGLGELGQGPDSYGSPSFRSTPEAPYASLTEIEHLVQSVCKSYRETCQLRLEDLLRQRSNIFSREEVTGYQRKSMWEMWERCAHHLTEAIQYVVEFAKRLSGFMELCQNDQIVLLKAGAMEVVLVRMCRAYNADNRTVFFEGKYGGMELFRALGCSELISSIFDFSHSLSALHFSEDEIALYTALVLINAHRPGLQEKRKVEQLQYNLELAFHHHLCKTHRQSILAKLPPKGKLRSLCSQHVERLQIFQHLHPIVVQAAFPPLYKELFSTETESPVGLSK
Procedure, shortened: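 Readout: reporter transcript induction (RT-PCR, fluorescent primer extension, capillary electrophoresis) after 24 h compound exposure of transiently transfected HepG2 cells carrying a RORg-Gal4 chimera and GAL4-UAS reporters; DMSO served as baseline, with increasing signal fitted.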

[2] = molecular target: Retinoic acid receptor RXR-alpha (Homo sapiens) (UniProt P19793); experiment: ATG_RXRa_TRANS: Attagene TRANS-FACTORIAL HepG2 Assay for human Retinoid X Receptor alpha (RXRa) (AID 2283012; active = hit-call score of the fitted dose curve at least 0.9, where 1 is the maximum)
Sequence of Retinoic acid receptor RXR-alpha (Homo sapiens) (P19793 whole entry, looked up, the tested form may be a part): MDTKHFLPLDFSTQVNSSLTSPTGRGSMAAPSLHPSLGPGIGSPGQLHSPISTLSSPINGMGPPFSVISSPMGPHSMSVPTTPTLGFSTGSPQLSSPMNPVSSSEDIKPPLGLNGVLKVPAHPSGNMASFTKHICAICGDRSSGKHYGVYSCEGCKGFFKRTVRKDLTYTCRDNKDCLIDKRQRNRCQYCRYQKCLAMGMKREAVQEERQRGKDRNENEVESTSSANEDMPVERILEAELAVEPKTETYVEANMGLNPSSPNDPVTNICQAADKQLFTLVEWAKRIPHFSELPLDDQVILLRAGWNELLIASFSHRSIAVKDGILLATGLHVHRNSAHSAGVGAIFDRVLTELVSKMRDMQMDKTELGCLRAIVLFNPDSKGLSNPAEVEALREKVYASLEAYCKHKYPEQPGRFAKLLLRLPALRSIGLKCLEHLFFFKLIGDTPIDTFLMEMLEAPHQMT
Procedure, shortened: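 Transient transfection of human HepG2 with multiple GAL4-UAS reporter constructs; 24 h compound exposure; total RNA isolated, reverse-transcribed, PCR-amplified, 6-FAM labelled, HpaI-cut, resolved by capillary electrophoresis. Positive-direction fit versus DMSO.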

[3] = molecular target: human Retinoid X Receptor beta (RXRb), RXRB (gene 6257) (UniProt P28702); experiment: ATG_RXRb_TRANS: Attagene TRANS-FACTORIAL HepG2 Assay for human Retinoid X Receptor beta (RXRb) (AID 2283013; active = hit-call score of the fitted dose curve at least 0.9, where 1 is the maximum)
Sequence of human Retinoid X Receptor beta (RXRb), RXRB (gene 6257) (P28702 whole entry, looked up, the tested form may be a part): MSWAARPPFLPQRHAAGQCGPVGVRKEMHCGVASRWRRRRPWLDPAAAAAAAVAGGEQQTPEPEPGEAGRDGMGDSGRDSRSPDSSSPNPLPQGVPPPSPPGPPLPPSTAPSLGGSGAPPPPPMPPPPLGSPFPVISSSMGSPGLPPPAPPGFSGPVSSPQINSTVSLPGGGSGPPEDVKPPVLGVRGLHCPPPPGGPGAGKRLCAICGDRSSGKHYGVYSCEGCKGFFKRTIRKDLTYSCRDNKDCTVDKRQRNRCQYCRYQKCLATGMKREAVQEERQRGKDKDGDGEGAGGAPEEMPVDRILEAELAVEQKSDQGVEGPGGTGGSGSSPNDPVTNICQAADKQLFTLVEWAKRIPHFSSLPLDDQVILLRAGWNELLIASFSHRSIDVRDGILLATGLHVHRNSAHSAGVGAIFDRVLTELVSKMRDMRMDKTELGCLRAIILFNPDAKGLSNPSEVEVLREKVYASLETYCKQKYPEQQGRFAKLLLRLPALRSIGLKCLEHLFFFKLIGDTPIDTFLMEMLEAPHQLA
Procedure, shortened: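 Transfect HepG2 with GAL4-UAS multi-reporter constructs (chimeric NR-Gal4, TRANS format); dose compound 24 h; isolate RNA, RT-PCR, FAM primer extension, HpaI digest; quantify by capillary electrophoresis; positive direction vs DMSO.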

[4] = molecular target: human Thyroid Receptor alpha (THRa1), THRA (gene 7067) (UniProt P10827); experiment: ATG_THRa1_TRANS: Attagene TRANS-FACTORIAL HepG2 Assay for human Thyroid Receptor alpha (THRa1) (AID 2283014; active = hit-call score of the fitted dose curve at least 0.9, where 1 is the maximum)
Sequence of human Thyroid Receptor alpha (THRa1), THRA (gene 7067) (P10827 whole entry, looked up, the tested form may be a part): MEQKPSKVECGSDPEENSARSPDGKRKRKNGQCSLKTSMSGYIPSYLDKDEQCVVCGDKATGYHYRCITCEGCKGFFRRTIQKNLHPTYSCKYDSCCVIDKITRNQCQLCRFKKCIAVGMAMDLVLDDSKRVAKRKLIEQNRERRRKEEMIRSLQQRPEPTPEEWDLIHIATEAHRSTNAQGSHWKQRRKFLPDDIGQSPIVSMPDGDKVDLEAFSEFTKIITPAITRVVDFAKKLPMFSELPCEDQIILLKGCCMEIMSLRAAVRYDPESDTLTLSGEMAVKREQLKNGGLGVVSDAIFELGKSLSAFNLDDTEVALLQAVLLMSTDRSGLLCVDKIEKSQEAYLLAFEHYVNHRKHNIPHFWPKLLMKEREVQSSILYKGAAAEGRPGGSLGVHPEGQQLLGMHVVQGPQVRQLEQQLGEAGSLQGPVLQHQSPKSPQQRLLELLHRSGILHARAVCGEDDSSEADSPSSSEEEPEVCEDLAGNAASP
Procedure, shortened: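 HepG2 cells transiently transfected with multiplexed GAL4-UAS reporter units for exogenous chimeric THRa1-Gal4; reporter mRNA measured 24 h after dosing by RT-PCR, 6-FAM labelling, HpaI digestion and capillary electrophoresis. Gain-of-signal fitted versus DMSO baseline.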

[5] = read-out: E-selectin (Homo sapiens) (UniProt P16581); experiment: BSK_3C_Eselectin: BioMAP Diversity Plus: 3C Assay for Eselectin Biomarker Activity (AID 2283015); conditions: primary human endothelial cells (HUVEC); actives raise or lower the signal
Procedure, shortened: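 Primary human umbilical vein endothelial cells (3C system) were dosed with chemical and cell-surface E-selectin measured by ELISA 24 h later. Bidirectional curve fitting used DMSO as negative control and baseline.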

[6] = read-out: Interleukin-1 alpha (IL1a), IL1A (gene 3552); experiment: BSK_BE3C_IL1a: BioMAP Diversity Plus: BE3C Assay for Interleukin-1 alpha (IL1a) Biomarker Activity (AID 2283016); conditions: primary human bronchial epithelial cells; actives raise or lower the signal
Procedure, shortened: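 BE3C primary human bronchial epithelium; cpd 24 h; IL-1a by ELISA; bidirectional fit vs DMSO; parallel SRB (0.1% SRB, 10% TCA fix, 560 nm) for cytotoxicity.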

[7] = read-out: Monocyte Chemoattractant Protein-1 (MCP1), CCL2 (gene 6347); experiment: BSK_3C_MCP1: BioMAP Diversity Plus: 3C Assay for Monocyte Chemoattractant Protein-1 (MCP1) Biomarker Activity (AID 2283017); conditions: primary human endothelial cells (HUVEC); actives raise or lower the signal
Procedure, shortened: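 Primary human umbilical vein endothelial cells (3C system) were exposed to test chemical for 24 h, after which MCP-1 was quantified by ELISA. Activity was fitted bidirectionally against DMSO as negative control and baseline.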

[8] = read-out: Monocyte Chemoattractant Protein-1 (MCP1), CCL2 (gene 6347); experiment: BSK_4H_MCP1: BioMAP Diversity Plus: 4H Assay for Monocyte Chemoattractant Protein-1 (MCP1) Biomarker Activity (AID 2283018); conditions: primary human endothelial cells (HUVEC); actives raise or lower the signal
Procedure, shortened: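 ELISA read-out of MCP-1 from human vascular endothelial primary cells taken at 24 hours after compound exposure. Activity was fitted in both directions relative to DMSO, which served as negative control.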

[9] = read-out: Human Leukocyte Antigen - DR isotype (HLADR), HLA-DRA (gene 3122); experiment: BSK_3C_HLADR: BioMAP Diversity Plus: 3C Assay for Human Leukocyte Antigen - DR isotype (HLADR) Biomarker Activity (AID 2283019); conditions: primary human endothelial cells (HUVEC); actives raise or lower the signal
Procedure, shortened: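 Primary human umbilical vein endothelial cells (3C system) were dosed with compound and cell-surface HLA-DR was quantified by ELISA at 24 h. Activity was fitted bidirectionally against DMSO as negative control and baseline.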

[10] = read-out: Interleukin-8 (IL8), CXCL8 (gene 3576); experiment: BSK_3C_IL8: BioMAP Diversity Plus: 3C Assay for Interleukin-8 (IL8) Biomarker Activity (AID 2283020); conditions: primary human endothelial cells (HUVEC); actives raise or lower the signal
Procedure, shortened: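 ELISA read-out of IL-8 from human umbilical vein endothelium, measured 24 h after chemical dosing. Activity is expressed relative to DMSO negative control, with both increases and decreases fitted.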

[11] = read-out: Monokine induced gamma interferon (MIG), CXCL9 (gene 4283); experiment: BSK_3C_MIG: BioMAP Diversity Plus: 3C Assay for Monokine induced gamma interferon (MIG) Biomarker Activity (AID 2283021); conditions: primary human endothelial cells (HUVEC); actives raise or lower the signal;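 for AC50: MIG protein level measured by immunoassay in the treated endothelial cultures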
Procedure, shortened: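 Read-out is ELISA detection of MIG on human umbilical vein endothelial cells, taken 24 h after dosing. Gain or loss of signal was scored relative to DMSO controls using bidirectional curve fitting.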

[12] = molecular target: human Vitamin D Receptor (VDR), VDR (gene 7421) (UniProt P11473); experiment: ATG_VDR_TRANS: Attagene TRANS-FACTORIAL HepG2 Assay for human Vitamin D Receptor (VDR) (AID 2283022; active = hit-call score of the fitted dose curve at least 0.9, where 1 is the maximum)
Sequence of human Vitamin D Receptor (VDR), VDR (gene 7421) (P11473 whole entry, looked up, the tested form may be a part): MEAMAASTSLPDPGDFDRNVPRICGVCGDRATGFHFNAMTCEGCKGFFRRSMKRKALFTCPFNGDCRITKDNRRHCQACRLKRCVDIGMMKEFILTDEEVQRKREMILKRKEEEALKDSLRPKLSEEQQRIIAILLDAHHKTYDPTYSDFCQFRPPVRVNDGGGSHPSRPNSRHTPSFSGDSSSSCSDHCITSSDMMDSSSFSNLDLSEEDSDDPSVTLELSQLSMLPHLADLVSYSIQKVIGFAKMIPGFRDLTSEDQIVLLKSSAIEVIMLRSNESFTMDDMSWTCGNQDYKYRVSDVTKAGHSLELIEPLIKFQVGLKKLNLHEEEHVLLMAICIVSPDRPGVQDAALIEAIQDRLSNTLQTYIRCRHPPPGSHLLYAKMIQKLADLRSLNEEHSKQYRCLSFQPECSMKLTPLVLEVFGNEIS
Procedure, shortened: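 HepG2 cells were transiently transfected with multiple GAL4-UAS reporter units, so signal reflects exogenous chimeric receptor-Gal4 activity. After 24 h compound exposure, reporter mRNA was measured by RT-PCR, fluorescent labelling and capillary electrophoresis, fitted for gain of signal versus DMSO.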

[13] = BSK_3C_SRB: Viability Assessment in the BioMAP Diversity Plus: 3C Assay (AID 2283023); conditions: primary human endothelial cells (HUVEC);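 note: fitted both ways against DMSO so a hit may be signal rise or drop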
Procedure, shortened: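 Primary human umbilical vein endothelial cells in the 3C system were read 24 h after compound dosing. Total protein was stained with 0.1% sulforhodamine B after 10% TCA fixation and read at 560 nm, with bidirectional fitting against DMSO as baseline.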

[14] = read-out: Matrix Metallopeptidase 1 (MMP1), MMP1 (gene 4312); experiment: BSK_BE3C_MMP1: BioMAP Diversity Plus: BE3C Assay for Matrix Metallopeptidase 1 (MMP1) Biomarker Activity (AID 2283024); conditions: primary human bronchial epithelial cells; actives raise or lower the signal
Procedure, shortened: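 Human bronchial epithelial cells (BE3C system) exposed to compound for 24 h; MMP1 then quantified by ELISA. Activity was fitted in both directions relative to DMSO.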

[15] = BSK_3C_Vis: BioMAP Diversity Plus: 3C Assay for Morphology Visualization (AID 2283025); conditions: primary human endothelial cells (HUVEC);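 note: fitted both ways so gain or loss versus DMSO counts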;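 for AC50: light microscopy image of cell morphology used as background control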
Procedure, shortened: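 Chemicals were added to primary human umbilical vein endothelium, cells were incubated 24 h, and morphology was then visualized by light microscopy. Gain or loss of signal was fitted bidirectionally relative to DMSO.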

[16] = read-out: Pselectin, SELP (gene 6403); experiment: BSK_4H_Pselectin: BioMAP Diversity Plus: 4H Assay for Pselectin Biomarker Activity (AID 2283026); conditions: primary human endothelial cells (HUVEC); actives raise or lower the signal
Procedure, shortened: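 ELISA read-out of P-selectin on human umbilical vein endothelium after 24 h of dosing. Values derive from bidirectional fitting relative to DMSO. Parallel SRB protein staining flagged overt cytotoxicity.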

[17] = read-out: Thrombomodulin, THBD (gene 7056); experiment: BSK_3C_Thrombomodulin: BioMAP Diversity Plus: 3C Assay for Thrombomodulin Biomarker Activity (AID 2283029); conditions: primary human endothelial cells (HUVEC); actives raise or lower the signal
Procedure, shortened: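 Read-out is ELISA of thrombomodulin on human umbilical vein endothelium 24 h after chemical dosing. Gain or loss of signal is scored relative to DMSO. Overt cytotoxicity is checked in parallel cultures by sulforhodamine B staining.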

[18] = read-out: Urokinase-type plasminogen activator receptor (uPAR), PLAUR (gene 5329); experiment: BSK_4H_uPAR: BioMAP Diversity Plus: 4H Assay for Urokinase-type plasminogen activator receptor (uPAR) Biomarker Activity (AID 2283030); conditions: primary human endothelial cells (HUVEC); actives raise or lower the signal
Procedure, shortened: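 Primary human umbilical vein endothelial cells were exposed to chemical for 24 h before cell-surface uPAR was quantified by ELISA. Activity was fitted bidirectionally against the DMSO negative control baseline.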

[19] = BSK_BE3C_SRB: Viability Assessment in the BioMAP Diversity Plus: BE3C Assay (AID 2283028); conditions: primary human bronchial epithelial cells
Procedure, shortened: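 Human primary bronchial epithelial cells were exposed to test chemicals for 24 h. Total protein in parallel cultures was then measured by staining with 0.1% sulforhodamine B after 10% TCA fixation, with absorbance read at 560 nm. Activity was fitted bidirectionally against DMSO.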

[20] = BSK_4H_SRB: Viability Assessment in the BioMAP Diversity Plus: 4H Assay (AID 2283027); conditions: primary human endothelial cells (HUVEC);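 note: cells exposed to compound for 24 h before staining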;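 for AC50: curves fitted both ways versus DMSO so AC50 may be loss or gain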
Procedure, shortened: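 Human umbilical vein endothelial cells, 24 h after chemical dosing; total protein measured by 0.1% sulforhodamine B staining after 10% TCA fixation, read at 560 nm. Bidirectional fitting against DMSO.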

Measured: AC50

Sequence of E-selectin (Homo sapiens) (P16581 whole entry, looked up): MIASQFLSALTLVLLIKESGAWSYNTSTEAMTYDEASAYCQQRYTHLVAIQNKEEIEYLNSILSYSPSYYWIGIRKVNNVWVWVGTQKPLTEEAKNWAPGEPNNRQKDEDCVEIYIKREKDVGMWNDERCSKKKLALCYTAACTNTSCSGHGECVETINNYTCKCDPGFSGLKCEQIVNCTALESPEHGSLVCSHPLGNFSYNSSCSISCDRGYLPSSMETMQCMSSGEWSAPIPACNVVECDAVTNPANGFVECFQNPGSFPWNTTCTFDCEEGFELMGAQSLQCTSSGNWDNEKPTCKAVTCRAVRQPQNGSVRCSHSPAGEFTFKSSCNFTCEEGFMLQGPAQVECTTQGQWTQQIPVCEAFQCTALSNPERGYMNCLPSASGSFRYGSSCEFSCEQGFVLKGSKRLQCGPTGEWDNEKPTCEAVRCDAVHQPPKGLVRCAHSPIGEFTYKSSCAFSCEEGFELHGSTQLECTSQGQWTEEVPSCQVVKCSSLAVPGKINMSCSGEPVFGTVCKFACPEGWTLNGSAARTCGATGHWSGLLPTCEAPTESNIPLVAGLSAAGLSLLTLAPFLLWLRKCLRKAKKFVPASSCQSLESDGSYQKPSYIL

CC(C)(O)C(=O)Nc1ccc([N+](=O)[O-])c(C(F)(F)F)c1
active: [3] 22.8 µM and 28.1 µM and 15.6 µM
inactive: [1] | [2] | [3] | [4] | [5] | [6] | [7] | [8] | [9] | [10] | [11] | [12] | [13] | [14] | [15] | [16] | [17] | [18]

O=S(=O)(O)C(F)(F)C(F)(F)C(F)(F)C(F)(F)F
not listed: [3] | [20]
inactive: all other assays above

CCC(=O)O[C@H]1CC[C@H]2[C@@H]3CCC4=CC(=O)CC[C@]4(C)[C@H]3CC[C@]12C
inactive: [1] | [2] | [3] | [4] | [6] | [12] | [14] | [17]
active: [5] 32.6 µM | [7] 29 µM | [8] 31.8 µM | [9] 33.9 µM | [11] 38.8 µM | [13] 28.4 µM | [15] 20.7 µM | [16] 34 µM | [20] 33.5 µM | [18] 30.3 µM

O=S(=O)(O)C(F)(F)C(F)(F)C(F)(F)C(F)(F)C(F)(F)C(F)(F)F
active: [14] 44.3 µM and 37.7 µM | [16] 17.2 µM
inactive: [1] | [2] | [3] | [5] | [6] | [7] | [8] | [9] | [11] | [12] | [13] | [14] | [15] | [16] | [17] | [18]

CC(C)(c1ccccc1)c1ccc(O)cc1
active: [3] 9.21 µM [middle of 4 runs] | [5] 34.7 µM | [6] 32.2 µM | [7] 39.3 µM | [8] 20 µM | [9] 39 µM | [10] 35.6 µM | [11] 39.1 µM | [13] 30.2 µM | [15] 37.5 µM | [16] 32.6 µM | [20] 30.5 µM | [18] 32 µM
inactive: [2] | [4] | [12] | [14] | [17]

C1CC2OC2CC1C1CO1 (stereo not drawn)
not listed: [2] | [3] | [4]
inactive: all other assays above
